Results taken from PubChem BioAssay AID1159580 (chemical genetic matrix, 2015).
Several values for one entry are separate records, joined by “and”; a condition that tells them apart may be missing. Identical values can stand only once. Screen size: about 5,500 compounds; about 2,000 (36%) were called active. Not shown: some 18% with an inconclusive outcome. Rule as the data show it: active = normalized growth mostly below about 0.91 (no sharp cut-off); inconclusive = no clear call, values can overlap the other calls; inactive = mostly above about 0.92. This is one part of the list.

Test: chemical genetic growth profiling, strain panel (AID 1159580);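 also: tested at 20 µM; growth read once vehicle control cultures reached saturation at 30 °C; 1 = growth at the plate median or of vehicle wells; lower values mean less growth of the strain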
Settings: S. cerevisiae deletion strains, growth OD

Measured: normalized growth

CC(C)c1c(O)ccc2c1CCC1[C@@](C)(C=O)CCC[C@]21C (stereo partly specified)
inactive: locus YAL021C, strain ccr4, stronger effect = lower value 0.984 | locus YAL026C, strain drs2, stronger effect = lower value 0.93 | locus YBR171W, strain sec66, stronger effect = lower value 0.97 | locus YBR279W, strain paf1, stronger effect = lower value 0.955 | locus YCL061C, strain MRC1, stronger effect = lower value 1 | locus YCL069W, strain vba3, stronger effect = lower value 1.01 | locus YCR088W, strain abp1, stronger effect = lower value 0.996 | locus YDL005C, strain med2, stronger effect = lower value 1.01 | locus YDL040C, strain nat1, stronger effect = lower value 1.01 | locus YDR001C, strain nth1, stronger effect = lower value 1.01 | locus YDR069C, strain doa4, stronger effect = lower value 0.923 | locus YDR334W, strain swr1, stronger effect = lower value 1.01 | locus YDR335W, strain msn5, stronger effect = lower value 0.987 | locus YEL037C, strain rad23, stronger effect = lower value 1 | locus YEL061C, strain CIN8 (second series), stronger effect = lower value 0.99 | locus YER111C, strain swi4, stronger effect = lower value 0.999 | locus YER155C, strain BEM2 (second series), stronger effect = lower value 1 | locus YFR010W, strain ubp6, stronger effect = lower value 1 | locus YGL167C, strain pmr1, stronger effect = lower value 0.945 | locus YGL173C, strain kem1, stronger effect = lower value 1.01 | locus YGL227W, strain vid30, stronger effect = lower value 0.997 | locus YGL240W, strain doc1, stronger effect = lower value 0.926 | locus YGL253W, strain hxk2, stronger effect = lower value 0.96 | locus YHR013C, strain ard1, stronger effect = lower value 1.14 | locus YHR142W, strain chs7, stronger effect = lower value 0.899 | locus YJL092W, strain hpr5, stronger effect = lower value 0.995 | locus YJL115W, strain asf1, stronger effect = lower value 1.02 | locus YJL154C, strain vps35, stronger effect = lower value 1.02 | locus YJR066W, strain TOR1, stronger effect = lower value 0.826 | locus YKL009W, strain mrt4, stronger effect = lower value 0.998 | locus YKL068W, stronger effect = lower value 0.969 | locus YKL160W, strain elf1, stronger effect = lower value 0.915 | locus YKR026C, strain gcn3, stronger effect = lower value 1 | locus YKR091W, strain srl3, stronger effect = lower value 1.01 | locus YLL001W, strain dnm1, stronger effect = lower value 0.964 | locus YLR357W, strain rsc2, stronger effect = lower value 1.11 | locus YLR370C, strain arc18, stronger effect = lower value 1.01 | locus YLR384C, strain iki3, stronger effect = lower value 1.02 | locus YMR058W, strain fet3, stronger effect = lower value 0.991 | locus YMR125W, strain sto1, stronger effect = lower value 1.01 | locus YMR129W, stronger effect = lower value 0.972 | locus YMR231W, strain pep5, stronger effect = lower value 1.04 | locus YNL183C, strain NPR1, stronger effect = lower value 0.83 | locus YNL209W, strain ssb2, stronger effect = lower value 0.959 | locus YNL248C, strain rpa49, stronger effect = lower value 1.04 | locus YNL322C, strain KRE1 (second series), stronger effect = lower value 1.02 | locus YNR049C, strain mso1, stronger effect = lower value 1.01 | locus YOL012C, strain htz1 1.05 | locus YOR080W, strain dia2, stronger effect = lower value 0.996 | locus YOR290C, strain snf2, stronger effect = lower value 0.909 | locus YPL078C, strain atp4, stronger effect = lower value 0.996 | locus YPL106C, strain sse1, stronger effect = lower value 0.94 | locus YPR141C, strain kar3, stronger effect = lower value 0.999
active: locus YAL030W, strain snc1, stronger effect = lower value 0.79 | locus YBL061C, strain skt5, stronger effect = lower value 0.833 | locus YBR009C, strain hhf1, stronger effect = lower value 0.476 | locus YBR021W, strain FUR4, stronger effect = lower value 0.476 | locus YBR023C, strain chs3, stronger effect = lower value 0.821 | locus YBR229C, strain ROT2, stronger effect = lower value 0.713 | locus YBR231C, strain swc5, stronger effect = lower value 0.722 | locus YCL011C, strain gbp2, stronger effect = lower value 0.783 | locus YCL016C, strain dcc1, stronger effect = lower value 0.803 | locus YCL029C, strain bik1, stronger effect = lower value 0.52 | locus YDL035C, strain GPR1, stronger effect = lower value 0.425 | locus YDL074C, strain BRE1, stronger effect = lower value 0.12 | locus YDL101C, strain DUN1, stronger effect = lower value 0.517 | locus YDL185W, strain tfp1, stronger effect = lower value 0.469 | locus YDL192W, strain arf1, stronger effect = lower value 0.246 | locus YDR101C, strain arx1, stronger effect = lower value 0.631 | locus YDR137W, strain rgp1, stronger effect = lower value 0.237 | locus YDR159W, strain sac3, stronger effect = lower value 0.54 | locus YDR162C, strain NBP2, stronger effect = lower value 0.171 | locus YDR195W, strain ref2 0.431 | locus YDR297W, strain sur2, stronger effect = lower value 0.772 | locus YDR318W, strain mcm21, stronger effect = lower value 0.35 | locus YDR388W, stronger effect = lower value 0.732 | locus YDR392W, strain spt3, stronger effect = lower value 0.415 | locus YDR502C, strain sam2, stronger effect = lower value 0.35 | locus YEL003W, strain gim4, stronger effect = lower value 0.834 | locus YER016W, strain bim1, stronger effect = lower value 0.789 | locus YER110C, stronger effect = lower value 0.853 | locus YER155C, strain BEM2, stronger effect = lower value 0.0936 | locus YER167W, strain BCK2, stronger effect = lower value 0.336 | locus YGL078C, strain dbp3, stronger effect = lower value 0.886 | locus YGL086W, strain mad1, stronger effect = lower value 0.274 | locus YGL248W, strain PDE1, stronger effect = lower value 0.36 | locus YGR078C, strain PAC10, stronger effect = lower value 0.303 | locus YGR135W, strain pre9, stronger effect = lower value 0.601 | locus YGR252W, strain gcn5, stronger effect = lower value 0.248 | locus YHR030C, strain SLT2, stronger effect = lower value 0.756 | locus YHR079C, strain IRE1 (second series), stronger effect = lower value 0.579 | locus YHR079C, strain IRE1, stronger effect = lower value 0.791 | locus YHR094C, strain hxt1, stronger effect = lower value 0.392 | locus YHR129C, strain ARP1, stronger effect = lower value 0.143 | locus YHR200W, strain rpn10, stronger effect = lower value 0.578 | locus YIL066C, strain RNR3, stronger effect = lower value 0.303 | locus YIL073C, strain SPO22, stronger effect = lower value 0.554 | locus YIL125W, strain kgd1, stronger effect = lower value 0.621 | locus YIR030C, strain dcg1, stronger effect = lower value 0.607 | locus YJL095W, strain BCK1 (second series), stronger effect = lower value 0.35 | locus YJL095W, strain BCK1, stronger effect = lower value 0.0842 and 0.826 | locus YJL129C, strain trk1, stronger effect = lower value 0.505 | locus YJL134W, strain LCB3, stronger effect = lower value 0.729 | locus YJL164C, strain tpk1, stronger effect = lower value 0.578 | locus YJL166W, strain qcr8, stronger effect = lower value 0.643 | locus YJL168C, strain set2, stronger effect = lower value 0.921 | locus YJL187C, strain SWE1 (second series), stronger effect = lower value 0.346 | locus YJR075W, strain HOC1, stronger effect = lower value 0.482 | locus YKL085W, strain MDH1 (second series), stronger effect = lower value 0.583 | locus YKL085W, strain MDH1, stronger effect = lower value 0.583 | locus YKL190W, strain CNB1, stronger effect = lower value 0.154 | locus YKR001C, strain vps1, stronger effect = lower value 0.0888 | locus YLL026W, stronger effect = lower value 0.79 | locus YLL041C, strain sdh2, stronger effect = lower value 0.895 | locus YLR027C, strain aat2, stronger effect = lower value 0.653 | locus YLR039C, strain RIC1, stronger effect = lower value 0.148 | locus YLR058C, strain SHM2, stronger effect = lower value 0.352 | locus YLR102C, strain apc9, stronger effect = lower value 0.432 | locus YLR113W, strain HOG1, stronger effect = lower value 0.782 | locus YLR221C, strain rsa3, stronger effect = lower value 0.692 | locus YLR258W, strain gsy2, stronger effect = lower value 0.768 | locus YLR262C, strain YPT6 (second series), stronger effect = lower value 0.255 | locus YLR262C, strain YPT6, stronger effect = lower value 0.219 | locus YLR268W, strain sec22, stronger effect = lower value 0.411 | locus YLR320W, strain mms22, stronger effect = lower value 0.62 | locus YLR330W, strain CHS5, stronger effect = lower value 0.228 | locus YLR342W, strain FKS1 (second series), stronger effect = lower value 0.208 | locus YLR342W, strain FKS1, stronger effect = lower value 0.774 | locus YLR371W, strain rom2, stronger effect = lower value 0.317 | locus YLR418C, strain cdc73, stronger effect = lower value 0.137 | locus YML016C, strain PPZ1, stronger effect = lower value 0.8 | locus YML032C, strain rad52, stronger effect = lower value 0.467 | locus YML120C, strain ndi1, stronger effect = lower value 0.465 | locus YML124C, strain tub3, stronger effect = lower value 0.507 | locus YMR078C, strain ctf18, stronger effect = lower value 0.422 | locus YMR205C, strain PFK2, stronger effect = lower value 0.617 | locus YMR223W, strain ubp8, stronger effect = lower value 0.429 | locus YMR307W, strain GAS1, stronger effect = lower value 0.306 | locus YNL067W, strain RPL9B, stronger effect = lower value 0.583 | locus YNL071W, strain lat1, stronger effect = lower value 0.424 | locus YNL233W, strain BNI4, stronger effect = lower value 0.172 | locus YNL250W, strain rad50, stronger effect = lower value 0.868 | locus YNL271C, strain bni1, stronger effect = lower value 0.875 | locus YNL298W, strain CLA4, stronger effect = lower value 0.847 | locus YNL307C, strain MCK1, stronger effect = lower value 0.0743 | locus YNL322C, strain KRE1, stronger effect = lower value 0.333 | locus YNR052C, strain pop2, stronger effect = lower value 0.53 | locus YOL006C, strain TOP1, stronger effect = lower value 0.396 | locus YOL147C, strain pex11, stronger effect = lower value 0.205 | locus YOR001W, strain rrp6, stronger effect = lower value 0.857 | locus YOR061W, strain CKA2, stronger effect = lower value 0.689 | locus YOR069W, strain VPS5, stronger effect = lower value 0.668 | locus YOR070C, strain gyp1, stronger effect = lower value 0.598 | locus YOR083W, strain WHI5, stronger effect = lower value 0.822 | locus YOR106W, strain vam3, stronger effect = lower value 0.563 | locus YOR136W, strain idh2, stronger effect = lower value 0.559 | locus YOR144C, strain elg1, stronger effect = lower value 0.48 | locus YOR184W, strain ser1, stronger effect = lower value 0.153 | locus YOR231W, strain MKK1, stronger effect = lower value 0.784 | locus YOR265W, strain rbl2, stronger effect = lower value 0.88 | locus YOR270C, strain vph1, stronger effect = lower value 0.739 | locus YOR316C, strain cot1, stronger effect = lower value 0.49 | locus YPL051W, strain arl3, stronger effect = lower value 0.769 | locus YPL055C, strain LGE1, stronger effect = lower value 0.147 | locus YPL240C, strain hsp82, stronger effect = lower value 0.626 | locus YPL241C, strain CIN2, stronger effect = lower value 0.487 | locus YPL256C, strain CLN2, stronger effect = lower value 0.814 | locus YPR119W, strain clb2, stronger effect = lower value 0.305 | locus YPR163C, strain tif3, stronger effect = lower value 0.345 | locus YPR167C, strain met16, stronger effect = lower value 0.314 | strain wtn01, stronger effect = lower value 0.304
